Data as given in the supplement of paper PMC11577813, “Eurasian spruce bark beetle detects lanierone using a highly expressed specialist odorant receptor, present in several functional sensillum types” (BMC Biology, 2024).
± gives the standard deviation of the averaged measurements.

Test system: (4S)-cis-verbenol A-neuron OSN class
Experiment: net action potential response of A-neuron (blank-subtracted) (spikes/s (Hz)); higher = stronger excitation
Conditions: 10 µg on filter paper; neuron: A neuron (large spike amplitude)
Experimental: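 Single sensillum recordings from antennal olfactory sensilla of live adult Ips typographus. Each compound was 10 µg in paraffin oil on filter paper, delivered as a 0.5 s puff. Net response = spikes in the first 0.5 s of response minus the 0.5 s pre-stimulus count, doubled to give Hz, with blank response subtracted. Values are for the large-spike A-neuron class of each of seven sensillum types that co-house the lanierone B-neuron; N = 1-4 sensilla, averaged.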

SMILES | net action potential response
C=CCc1ccc(OC)cc1 [Estragole] | -2 ± 3.5
O=Cc1ccccc1 [Benzaldehyde] | 2 ± 6
Cc1ccccc1 [Toluene] | 1.33 ± 6.4
